# Laboratory results as given in PubChem BioAssay AID588334 (Broad Institute, 2011).
# About 2,300 (0.77%) of roughly 300,000 compounds were called active.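 How the source made its calls: active means mean activation of at least 80% with every replicate also reaching 80%; inconclusive means mean reaches 80% but some replicate falls short; inactive means the rest.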 Many of the other results were omitted from the sample, so actives are more common in it than they were.
# Experiment: MITF-driven TRPM1 luciferase induction in melanoma cells – cell-based, SK-MEL-5, single point, primary screen (AID 588334);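 further: 0% = neutral control wells and 100% = parthenolide positive control wells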
# Details: SK-MEL-5 TRPM1-promoter luciferase, 24 h; at 12.5 µM; hits give high values; % of positive control, neutral wells = 0
row,Compound,activation
1,CSCCC(NC(=O)COc1ccccc1)C(=O)N1CCN(c2cccc(C(F)(F)F)c2)CC1 (configuration not stated),8.6% (inactive)
2,NC1=NOC(=O)C1C1CCCCC1 (configuration not stated),-0.578% (inactive)
3,C/C(=N\Nc1ccccc1)c1cccs1,-5.68% (inactive)
4,COc1ccc(-c2csc(-c3cccs3)n2)cc1OC,56.3% (inactive)
5,CSc1ccccc1NC(=O)c1cnc2sc(C)cn2c1=O,126% (active)
6,Cc1ccc2nc(N3CCN(C(=O)c4ccco4)CC3)sc2c1,103% (active)
7,O=S(=O)(Nc1ccc2ccccc2c1)N1CCCCC1,3.28% (inactive)
8,COc1ccc(C(=S)Nc2ccccc2)cc1,33.5% (inactive)
9,CCN(CC)C(=O)[C@H]1C[C@H](CC(=O)NCC23CC4CC(CC(C4)C2)C3)C(=O)N2CCc3c([nH]c4cc(CCC(=O)N(C)C)ccc34)[C@]12C,-10.9% (inactive)
10,COc1ccc(-c2c(C#Cc3ccccc3)c3ccccc3n2C)cc1,85.9% (active)
11,COC(=O)c1ccc(Nc2ncnc3sccc23)cc1,93.3% (active)
12,C[C@@H]1NS(=O)(=O)c2cc(Cl)ccc2O[C@@H]1c1ccccc1,2.48% (inactive)
13,Fc1ccc2cnc(-c3ccccc3)cc2c1,63.9% (inactive)
14,CS(=O)(=O)N1CCN(c2cccc(Cl)n2)CC1,-7.99% (inactive)
15,COc1ccc(S(=O)(=O)N(C)C)cc1NC(=O)CSc1ncccn1,0.656% (inactive)
16,COc1ccc(-c2nnc(SCc3cccnc3)o2)cc1,72% (inactive)
17,CCC1([N+](=O)[O-])COC(c2ccc(C(C)C)cc2)OC1 (configuration not stated),53.9% (inactive)
18,Cn1cc(C2OC(=O)c3ccccc32)c2ccccc21 (configuration not stated),-10.6% (inactive)
19,NC(=O)C1(Nc2ccc(-c3ccccc3)cc2)CCCC1,5.06% (inactive)
20,O=C(Cc1ccc(S(=O)(=O)N2CCOCC2)s1)Nc1ccc(Br)c(C(F)(F)F)c1,17.8% (inactive)
21,Cc1c(NS(=O)(=O)c2cccc(C(=O)Nc3ccc(SC(F)F)cc3)c2)c(=O)n(-c2ccccc2)n1C,-11% (inactive)
22,CS(=O)(=O)N1CCc2cc(C(=O)Nc3ccccc3)ccc21,49.3% (inactive)
23,CCC(CO)Oc1cc(NC(=O)c2cccc3ccccc23)c2ncn(C(C)C)c2c1 (configuration not stated),-4.63% (inactive)

row,Compound,activation
1,O=C(NC1CCCCC1)c1ccc(-c2ccc(Cl)cc2)o1,111% (active)
2,O=C1CC(c2ccccc2)=NN1c1ccc([N+](=O)[O-])cc1,29.1% (inactive)
3,CCOc1cccc(C(=O)Nc2nnc(-c3cccs3)s2)c1,25.8% (inactive)
4,COC(=O)c1ccc(NC(=O)Nc2ccc(C)cc2)cc1,25.4% (inactive)
5,CN1CCN(C(=O)c2ccc(-c3ccc(Br)cc3)o2)CC1,123% (active)
6,O=C1COc2c1ccc(O)c2O,1.19% (inactive)
7,O=CN1CCN(C(=O)c2ccc(Br)o2)CC1,-12.5% (inactive)
8,COC(=O)Cc1c(C)c2ccc(OCC(=O)NCc3ccc4c(c3)OCO4)cc2oc1=O,-3.93% (inactive)
9,c1cnc(Nc2nc(-c3ccc4ccccc4c3)cs2)nc1,103% (active)
10,CC[C@]12c3[nH]c4ccc(Cl)cc4c3CCN1C(=O)[C@@H](CC(=O)NCCCOC)C[C@@H]2C(=O)N1CCN(C(=O)C2CC2)CC1,-3.13% (inactive)
11,O=C(c1noc2c1CCCC2)N1CCc2ccccc2C1,127% (active)
12,O=C(Cc1nc2ccccc2[nH]c1=O)c1ccc(Cl)cc1,50.8% (inactive)
13,CCOc1ccc(C(=O)Nc2cccc(SC)c2)cc1,84.3% (active)
14,O=C(N[C@H]1C/C=C\C(c2cccc(F)c2)N(Cc2ccccc2)C(=O)C1)OCC1c2ccccc2-c2ccccc21 (some centres not stated),20.8% (inactive)
15,Cc1ccc(S(=O)(=O)N2CCN(C(=O)c3cc(S(=O)(=O)N4CCOCC4)ccc3F)CC2)cc1,-4.55% (inactive)
16,N#CC(Cc1cc2ccccc2n1S(=O)(=O)c1ccccc1)OCc1ccccc1 (configuration not stated),-2.16% (inactive)
17,CC(C)COC(=O)c1ccc(NC(=O)C2C3C=CC(C3)C2C(=O)O)cc1 (configuration not stated),105% (active)
18,COc1cccc(CNC(=O)CCCC(=O)Nc2cccc([N+](=O)[O-])c2)c1,-21% (inactive)
19,CCC1([N+](=O)[O-])COC(c2ccc(C)cc2)OC1 (configuration not stated),1.68% (inactive)
20,CCOc1ccc(/C=C(/C#N)c2nnc(N3CCOCC3)n2-c2ccccc2)cc1OC,-2.3% (inactive)
21,N#CC(=C1CCCC1)c1nc(-c2ccc(Cl)cc2)cs1,91.3% (active)
22,COc1ccc(C(=O)NC2=NCCS2)c(OC)c1,33.9% (inactive)
23,O=C(COC(=O)c1ccccc1C(=O)c1ccccc1)c1ccco1,1.5% (inactive)

row,Compound,activation
1,Cc1cccc(NC(=O)Nc2cccc(Oc3c(F)c(F)c(F)c(F)c3F)c2)c1,16.2% (inactive)
2,O=C1OCC2=C1C(c1ccc(Cl)cc1)c1cc3c(cc1O2)OCO3 (configuration not stated),3.92% (inactive)
3,Cc1cc(/C=C2\SC(=O)N(C)C2=O)c(C)n1-c1cccc(C(=O)O)c1,3.12% (inactive)
4,Cc1cccnc1CC(C)NC(=O)c1cc(COc2cncc(Cl)c2)on1 (configuration not stated),51.4% (inactive)
5,COc1ccc(CNc2nc(NCc3ccc(OC)cc3)c3ncn(C4CCCC4)c3n2)cc1,-22% (inactive)
6,CC(C)=CCc1ccc(O)c(=O)cc1C(C)C,-70.3% (inactive)
7,O=C(Nc1ccc(N2CCCC2=O)cc1)c1cncc(Br)c1,114% (active)
8,NS(=O)(=O)c1ccc(CCNC(=O)c2ccc(Cl)c(S(=O)(=O)N3CCCCCC3)c2)cc1,-34.2% (inactive)
9,CSc1ccccc1OCc1cc(C(=O)N(C)CCc2c(C)n[nH]c2C)no1,1.76% (inactive)
10,Cc1c(C(N)=O)sc2ncn(CCOc3ccccc3)c(=O)c12,17.3% (inactive)
11,C[C@]12c3[nH]c4ccc(Cl)cc4c3CCN1C(=O)[C@@H](CC(=O)NCCCn1ccnc1)C[C@@H]2C(=O)N1CCOCC1,13.5% (inactive)
12,NC(=O)C1CCN(C(=O)c2cc(S(=O)(=O)N3CCN(c4ccccc4)CC3)ccc2Cl)CC1,-3.4% (inactive)
13,Cc1ccc(NC(=O)c2oc(=O)c3ccccc3c2-c2ccccc2)c(C)c1,-8.24% (inactive)
14,O=C(Cc1ccc(Cl)cc1)NCc1nc(-c2ccccc2)no1,14.2% (inactive)
15,CC(=O)NS(=O)(=O)c1ccc(NC(=O)C2C3C=CC(C3)C2C(=O)O)cc1 (configuration not stated),-12.7% (inactive)
16,O=C(COC(=O)c1ccccc1)c1ccc2c(c1)OCCO2,17.6% (inactive)
17,CC(C)(C)c1ccc(/C=C/C(=O)Nc2ncccn2)cc1,118% (active)
18,COC(=O)CSc1nc(C)c2ccc(OC)cc2n1,16.3% (inactive)
19,CCN(CC)S(=O)(=O)c1ccc(C)c(NC(=O)COc2ccc(Br)cc2Cl)c1,-17.2% (inactive)
20,O=C(Nc1ccc(O)cc1)c1ccc(NC(=O)c2ccco2)cc1,30.3% (inactive)
21,COc1ccc(C2NCCCC2c2ccccc2)cc1 (configuration not stated),-15.7% (inactive)
22,Cc1cc(C(=O)N/N=C\C(Br)=C\c2ccccc2)c(C)o1,15.4% (inactive)
23,C1=C(CCNc2ncnc3c2cnn3-c2ccccc2)CCCC1,94.3% (active)

row,Compound,activation
1,COc1cc(/C=C/c2ccc(/C=C/c3cc(OC)c(OC)c(OC)c3)cc2)cc(OC)c1OC,-15.7% (inactive)
2,COC(=O)c1cc(NC(=O)C2C3C=CC(C3)C2C(=O)O)cc(C(=O)OC)c1 (configuration not stated),14.6% (inactive)
3,CC(C)n1cnc2c(NCc3ccccc3)cc(OCC3CCN(C)CC3)cc21,-31% (inactive)
4,COc1cc(C2CC(=O)Oc3cc(OC)c(OC)c(OC)c32)cc(OC)c1OC (configuration not stated),1.92% (inactive)
5,O=C(COC(=O)c1cccs1)NCc1cccs1,3.86% (inactive)
6,CC(C)(C)OC(=O)N1CCC(C(=O)Nc2cccc(C(=O)NCCc3ccccc3)c2)CC1,0.242% (inactive)
7,O=C(NC1CCCCCC1)c1cccnc1Sc1ccc(Cl)cc1,6.6% (inactive)
8,CNN/C(N=Cc1ccc([N+](=O)[O-])s1)=N\S(=O)(=O)c1cc(C)c(Cl)cc1SCc1ccccc1,-22.7% (inactive)
9,COc1ccc2[nH]c3c(c2c1)CCN1C(=O)C(CC(=O)NCc2cccc(C(F)(F)F)c2)C[C@H](C(=O)N2CCOCC2)[C@@]31C (some centres not stated),2.71% (inactive)
10,COc1ccc(/C=C2/CCCc3ccccc3C2=O)cc1,39.3% (inactive)
11,COc1ccc(/C=N/NC(=O)Nc2ccc3nsnc3c2)c(OC)c1,4.9% (inactive)
12,CCC(=O)Oc1cccc(C(=O)Nc2ccc(-c3nnc(-c4ccco4)o3)cc2)c1,85.5% (active)
13,O=C(Cc1ccc(NC(=O)C2CCCN(C(=O)C3CCCCC3)C2)cc1)Nc1cccc(C(=O)N2CCCCC2)c1 (configuration not stated),2.88% (inactive)
14,Cc1ccc(C(=O)CNc2ccc(F)cc2)cc1,-0.394% (inactive)
15,O=C(c1ccc(CSc2ccccc2)cc1)N1CCCCCC1,61.5% (inactive)
16,CC(C)(C)c1nnc2sc(SCC(O)=C(C#N)c3nc4ccccc4[nH]3)nn2c1=O,7.19% (inactive)
17,O=C(Nc1c(Br)cc2c(c1Br)Cc1cc([N+](=O)[O-])ccc1-2)C(Cl)Cl,-16.6% (inactive)
18,Cc1cc(NC(=O)C(C)SCC(=O)Nc2cccc(S(=O)(=O)N3CCCCCC3)c2)no1 (configuration not stated),-15.9% (inactive)
19,CC(C)CNC(=O)c1cc(-c2ccc(Br)cc2)on1,124% (active)
20,CC(C)CNC(=S)NC(=O)c1ccc(Cl)cc1,112% (active)
21,O=C1CC[C@@H]2CC3(C[C@@H]4CCN1[C@H]24)Nc1cc([N+](=O)[O-])ccc1NC3=NC1CCCCC1 (some centres not stated),3.73% (inactive)
22,Cc1ccccc1OCC(=O)Nc1ccc(S(=O)(=O)N2CCOCC2)cc1,-5.13% (inactive)
23,COc1ccc(C(=O)NC2CCN(C(=S)Nc3ccccc3)CC2)cc1,-0.484% (inactive)
